Bioassay records as filed in PubChem.
Rows were chosen to be rich in hits. Some 12% of all compounds tested hit in one or more screens of this group.
Sfp PPTase inh: blocks B. subtilis Sfp PPTase activity | Q9F4F7 | Biochemical Sfp PPTase activity, qHTS | Potency, µM, inactives show largest response in the series, negative = inhibition, most hits filed as inhibitors | hit rate 3.5% among 310,000 | AID 1490;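 note: the enzyme is Sfp with the accession as filed and its product quenches rhodamine fluorescence; 0% = enzyme reaction without inhibitor and -100% = no enzyme wells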
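After 15 min at room temperature with compound, 15 nM Sfp received 5 uM rhodamine-CoA plus 12.5 uM BHQ-2-ybbR (50 mM Hepes pH 7.6, 10 mM MgCl2). Rate came from the fluorescence difference over 30 min, ex 525/em 598 nm.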
L3MBTL1 inh: inhibitors of human L3MBTL1; Q9Y468; AlphaScreen L3MBTL1–H3K9me1 peptide binding; Potency, µM (series often up to 57.1 µM), for inactives: at the top dose activity, negative = inhibition, most hits filed as inhibitors; hit rate 0.66% among 230,000; AID 485360; note: % is set by controls: 0 for no effect and ±100 for the full control effect; nearly all actives have a fitted effect of over 60% in size
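AlphaScreen assay: L3MBTL1 (50 nM final) was preincubated 30 min at room temperature with biotinylated H3(1-15)K9me1 peptide (75 nM final), then 30 min with library compounds; streptavidin donor and nickel chelate acceptor beads (10 ug/mL final) added, 30 min dark.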
BAZ2B inh: BAZ2B (human) inhibition; hit rate 4.4% among 360,000; Potency, µM (series often up to 114 µM), for the others: at the highest dose activity change, negative = inhibition, most hits filed as inhibitors; Q9UIF8; AlphaScreen BAZ2B-H3K14Ac peptide displacement; note: % is set by controls: 0 for no effect and ±100 for the full control effect; nearly all actives have a fitted effect of over 60% in size
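Protein-peptide AlphaScreen: BAZ2B 50 nM, b-H3K14Ac 50 nM, 1x PBS pH 7.4 + 0.01% Tween-20. Preincubation 30 min RT; cpd 30 min RT (top 110 uM); beads 20 min RT, light-protected.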
G9a inh: G9a (human) methyltransferase inhibition; Q96KQ7; G9a H3K9 monomethylation, AlphaScreen, 2 h; Potency, µM (top dose mostly 102 µM), without a hit: top-dose activity, negative = inhibition, hits mostly inhibitors; hit rate 8.8% among 350,000; note: % is set by controls: 0 for no effect and ±100 for the full control effect; nearly all actives have a fitted effect of over 75% in size
Target sequence (Q96KQ7 913-1193 limits assumed): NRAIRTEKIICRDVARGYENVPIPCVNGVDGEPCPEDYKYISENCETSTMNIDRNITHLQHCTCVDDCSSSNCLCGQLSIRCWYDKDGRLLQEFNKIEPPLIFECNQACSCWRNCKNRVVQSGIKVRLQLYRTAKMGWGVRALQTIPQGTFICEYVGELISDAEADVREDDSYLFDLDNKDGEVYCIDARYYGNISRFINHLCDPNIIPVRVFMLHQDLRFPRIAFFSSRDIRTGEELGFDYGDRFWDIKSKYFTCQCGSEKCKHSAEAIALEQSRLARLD
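AlphaScreen read-out: biotin-H3K9 peptide (500 nM) methylation by 20 nM enzyme with 20 uM SAM, 2 h at room temperature after 15 min compound preincubation; anti-monomethyl H3K9 antibody plus donor/acceptor beads, 10 min dark.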
JMJD2A Tudor: JMJD2A Tudor domain (human) inhibition; AlphaScreen JMJD2A-Tudor / H3K4me3 peptide binding; Potency, µM (doses to about 114 µM), for inactives: top-dose activity change, negative = inhibition, hits mostly inhibitors; hit rate 4.4% among 390,000; AID 504339; O75164; note: % is set by controls: 0 for no effect and ±100 for the full control effect; nearly all actives have a fitted effect of over 50% in size
HP1b binding inh: inhibitors of HP1-beta chromodomain binding to methylated histone tails; hit rate 0.56% among 390,000; P83916; Potency, µM (doses to about 114 µM), for the others: top-dose activity change, negative = inhibition, actives largely listed as inhibitors; AlphaScreen HP1-beta / biotin-H3K9me3 peptide binding; AID 540317; note: nearly all actives have a fitted effect of over 70% in size
Target sequence (P83916 whole entry, looked up): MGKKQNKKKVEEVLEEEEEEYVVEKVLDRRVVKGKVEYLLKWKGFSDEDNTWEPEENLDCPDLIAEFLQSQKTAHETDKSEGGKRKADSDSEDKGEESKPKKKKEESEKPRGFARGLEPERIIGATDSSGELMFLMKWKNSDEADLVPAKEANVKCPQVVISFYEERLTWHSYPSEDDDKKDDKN
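AlphaScreen: HP1-beta (50 nM) preformed 30 min with biotin-H3(1-18)K9me3 peptide (50 nM) in PBS pH 7.4, 0.01% Tween-20. Compound added for 30 min at RT, then streptavidin donor/nickel chelate acceptor beads (10 ug/mL) for 30 min.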
An asterisk follows results filed as active; u = inconclusive; x = no result shown; ! = repeats disagree; [ ] = another dose, or the depositor's remark. Calls come from the whole dose curve; as a rule, active = well fitted curve in the direction sought with a large enough effect; inconclusive = small, poorly fitted or top-dose-only effect, or another doubt; inactive = no such curve, though single readings can be large; an effect the other way counts as inactive or inconclusive. Potency is the fitted concentration of half-maximal effect.

SMILES | Sfp PPTase inh | L3MBTL1 inh | BAZ2B inh | G9a inh | JMJD2A Tudor | HP1b binding inh
CC1CC2CC(=O)C3CCCN4CCCC2[C@]34C1 (some centres undefined) | 15.0% | x | x | x | x | x
Cn1ccnc1P(=S)(c1nccn1C)c1nccn1C | 50.1µM* | 7.5% | u | 3.55µM* | 31.6µM* | 3.8%
Cc1ccc2cc3c(ccc4ccccc43)c3c2c1CC3 | 50.1µM* | x | x | u | x | x
CCCN(C(=O)c1cc2c(=O)oc3ccccc3c2s1)c1cccc(Cl)c1 | x | x | 3.2% | -2.5%[59 µM] | u | 11.3%
O=C(CN1CCOCC1)c1cccc2ccccc12 | 39.8µM* | -6.6% | 50.1µM* | 3.16µM* | 7.94µM* | -25.6%
CCOc1ccccc1N1C(=O)CC(=O)NC1=O | -14.8% | x | u | 79.4µM* | -4.6% | 5.5%[57 µM]
CCCC[N+]12CCC(CC1)C(=C(c1ccccc1)c1ccccc1)C2 | 1.2% | -8.0% | 50.1µM* | 10µM* | u | u
O=C(Oc1ccccc1)N1CCC[C@@]2(CCN(Cc3cc(C(F)(F)F)cc(C(F)(F)F)c3)C2)C1 | 9.8% | x | x | -1.3%[12.7 µM] | x | x
NS(=O)(=O)c1cc(C(=O)OCC(=O)Nc2ccc3[nH]c(=O)[nH]c3c2)ccc1Cl | x | 4.7% | -6.2% | 1.41µM* | -2.9% | 33.3%
O=C(Nc1sc2c(c1C(=O)Nc1ccc(Cl)cc1)CCCC2)c1cccs1 | x | x | -1.9% | 20.8%[59 µM] | -8.8% | 23.6%
O[C@@H](Cc1ccncc1)C(Cl)(Cl)Cl | 3.7% | x | x | x | x | x
Cc1cc(/C=C2/C(=O)NC(=O)N(Cc3ccco3)C2=O)c(C)n1-c1ccccc1 | -21.7% | -28.2% | u | 10µM* | 50.1µM* | 70.8µM*
CCOc1cc(/C=C(\C#N)C(=O)NCC2CCCO2)ccc1OCC(N)=O (centres undefined) | 0.6% | -1.5% | -11.1% | 50.1µM* | -24.1% | -16.4%
Cc1ccccc1C(=O)Nc1sc2c(c1C(=O)O)CCC(C(C)(C)C)C2 (centres undefined) | x | x | u | 10µM* | -34.9% | -0.9%
CC1C(=O)OC2C(O)C34C5OC(=O)[C@@]3(OC3OC(=O)[C@H](O)[C@]34C(C(C)(C)C)C5O)[C@]12O (some centres undefined) | 4.4% | x | x | -10.5%[2.33 µM] | x | x
CC(=O)Nc1ccc2c(c1)CC1(C(=O)N(C)C(=O)N(C)C1=O)C1CCCN21 (centres undefined) | -12.5% | 3.4% | -5.9% | 35.5µM* | -7.2% | 60.7%
S=C=NCc1ccccc1 | 5.4% | x | x | -34.4%[2.33 µM] | x | x
O=P(NS(=O)(=O)c1ccccc1)(Oc1ccccc1)Oc1ccccc1 | 29.4% | x | -39.0% | 56.2µM* | u | 25.0%
CCCCC/C=C\C/C=C\C/C=C\C/C=C\CCCC(=O)O | 63.1µM*! | u | -7.0% | 15.8µM*! | x | x
CC(=O)OC[C@]12C[C@H](OC(=O)CC(C)C)C(C)=C[C@H]1O[C@H]1[C@H](O)[C@@H](OC(C)=O)[C@@]2(C)[C@]12CO2 | 10.1% | x | x | x | x | x
Cc1ccc(/C=C2\C(=O)NC(=S)N(c3ccccc3F)C2=O)s1 | 14.1µM* | u | 50.1µM* | u | 70.8µM* | u
O=C(c1csnn1)N1CCC2(CC1)CN(Cc1ccncc1)C2 | -8.6% | x | x | 11.6%[12.7 µM] | x | x
O=C(Nc1cccc(F)c1)N1CC2(CCNCC2)C1 | u | x | x | -5.8%[12.7 µM] | x | x
Cc1ccc(NC(=O)C2CCN(C(=O)c3cnn(-c4ccccc4)c3-n3cccc3)CC2)cc1Cl | x | x | -15.6% | -0.8%[59 µM] | u | -4.7%
